# Only some compounds are listed: those with a hit (about 3.3% of all), similar ones and a draw of the others.
# Sm TGR block – blocks Schistosoma mansoni thioredoxin glutathione reductase; Q962Y6; purified TGR, DTNB reduction, TNB absorbance 405 nm; Potency, µM (top dose mostly 114 µM), without a hit: at the highest dose activity change, negative = inhibition, hits mostly inhibitors; hit rate 3% among 360,000; AID 485364; also: nearly all actives have a fitted effect of over 60% in size
#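 First, TGR (20 nM dispensed) and NADPH were mixed with compound. Second, a 15 min room-temperature incubation followed. Third, further NADPH and then DTNB were added to start the reaction. Finally, TNB absorbance was monitored kinetically.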
# AmpC inh detg – blocks E. coli AmpC beta-lactamase in detergent assay; hit rate 0.041% among 370,000; AmpC hydrolysis of nitrocefin, absorbance 480 nm, 0.01% Triton; Potency, µM (top dose mostly 114 µM), for the others: top-dose activity change, negative = inhibition, usual class: inhibitors; P00811; AID 485294;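 also: 0% = no-compound wells and -100% = no-enzyme wells; nearly all actives have a fitted effect of over 25% in size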
# Target sequence (P00811 whole entry, looked up): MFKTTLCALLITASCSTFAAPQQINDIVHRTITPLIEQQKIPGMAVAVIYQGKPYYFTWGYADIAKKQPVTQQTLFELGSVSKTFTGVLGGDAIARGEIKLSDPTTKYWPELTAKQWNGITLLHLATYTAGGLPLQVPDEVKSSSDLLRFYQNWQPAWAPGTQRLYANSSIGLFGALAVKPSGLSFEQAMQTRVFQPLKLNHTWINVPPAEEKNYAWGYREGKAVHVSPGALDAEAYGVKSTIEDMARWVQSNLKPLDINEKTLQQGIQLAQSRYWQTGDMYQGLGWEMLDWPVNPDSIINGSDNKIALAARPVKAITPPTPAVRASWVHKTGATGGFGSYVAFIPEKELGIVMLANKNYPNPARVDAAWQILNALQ
#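 AmpC (5.3 nM in the dispensed reagent) in 20 mM phosphate pH 7.0 with 0.01% (detergent screen) or 0.0001% Triton X-100 was preincubated with compounds for 15 min at room temperature. Nitrocefin was then added from an 800 uM solution, and hydrolysis was followed at 480 nm.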
# AmpC inh no detg – inhibitors of E. coli AmpC beta-lactamase without detergent; P00811; AmpC nitrocefin hydrolysis, absorbance 480 nm, 0.0001% Triton; Potency, µM (series often up to 57.1 µM), inactives show at the highest dose activity change, negative = inhibition, actives largely listed as inhibitors; hit rate 0.52% among 330,000;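 also: plate controls were no compound for no effect and no enzyme for full effect; nearly all actives have a fitted effect of over 20% in size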
#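 20 mM phosphate pH 7.0 + 0.01% (detergent screen) or 0.0001% Triton X-100; 5.3 nM AmpC reagent; cpd preinc 15 min RT; nitrocefin (800 uM stock) to start; A480 q20 s × 4 min; Activity was normalised to no-enzyme and no-compound control wells.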
# Active calls of the source: *; ? = inconclusive; · = no result given; [ ] = dose if it differs, or a comment. Calls follow the shape of the dose curve; as a rule, active = well fitted curve in the direction sought with a large enough effect; inconclusive = small, poorly fitted or top-dose-only effect, or another doubt; inactive = no such curve, though single readings can be large; an effect the other way counts as inactive or inconclusive. Unless noted, % is scaled to controls: 0 for no effect and ±100 for the full control effect; potency is read from the fitted curve at half-maximal effect.
SMILES,Sm TGR block,AmpC inh detg,AmpC inh no detg
Cc1ccc(S(=O)(=O)c2nc(-c3ccccc3)oc2N2CCN(c3ccccc3)CC2)cc1,8%,24%,·
CC(=O)Oc1ccccc1N(C(C)=O)S(=O)(=O)c1ccc2ccccc2c1,-3%[57.1 µM],-2%,9%
O=C(CN1CCN(c2ccccc2F)CC1)NC(=O)NCc1ccco1,28µM*,-3%,23%
COc1ccc(NC(=O)CSc2nnc(-c3ccccc3)n2Cc2ccco2)c(OC)c1,-21%[11.4 µM],-4%,15%
COc1ccc(CN2C=C3C(=O)C(C)(OC(=O)CCc4ccccc4)C(=O)C=C3C=C2c2ccc(C#N)cc2)cc1 (configuration not stated),-6%,2%,18%
CCN1C(=NCCc2ccc(Br)cc2)N[C@@H](c2ccccc2)[C@H](C(=O)OC)[C@H]1C,-1%,-9%,47%
Cc1cc(-c2onc3ccc(Cl)cc23)ccc1O,40µM*,-10%,?
Cc1cc(NC(=O)CN2C(=O)CSc3ccc(S(=O)(=O)N(C)C)cc32)ccc1Br,3%,5%,·
C=CCN1C=C2C(=O)C(C)(OC(=O)CCC(=O)OC)C(=O)C(Br)=C2C=C1c1ccc(OC)cc1 (configuration not stated),?,-7%,93%
Cc1ccc(NC(=O)C(OC(=O)c2ccc(F)cc2)c2ccccc2)cc1Cl (configuration not stated),-6%,-1%,-20%
COC(=O)c1[nH]c(C)c(/C(O)=C2\C(=O)C(=O)N(CCN(C)C)C2c2ccco2)c1C (configuration not stated),?,-14%,-21%
Cc1ccc2cc(C3CC(c4ccco4)=NN3S(=O)(=O)c3ccccc3)c(Cl)nc2c1 (configuration not stated),-23%,?,1%
Nc1cc(-c2ccc(Br)cc2)nn1S(=O)(=O)c1cccc2nsnc12,-1%,?,-52%
CCOC(=O)c1ccc(NC(=O)CN(c2ccc(C)cc2)S(=O)(=O)c2ccc(OC)cc2)cc1,9%,4%,·
NS(=O)(=O)c1ccc(NC(=S)NC(=O)c2ccc3c(c2)OCO3)cc1,-5%,1%,-1%
CCN(CC)S(=O)(=O)c1ccc(/C=C/C(=O)Nc2ccccc2N2CCOCC2)cc1,4%,3%,37%
CCOC(=O)c1c(C)c(-c2ccccc2)n(CC(=O)Nc2cc(C)ccc2OC)c1C,0%,-5%,·
CCc1ccccc1NC(=O)c1ccc2c(c1)CCCN2S(C)(=O)=O,-1%,-2%,·
COc1ccc(OC)c(C2CC(=O)Nc3c2c(=O)n(C)c2ncnn32)c1 (configuration not stated),-11%,2%,·
CCc1ccc(S(=O)(=O)c2nnn3c2nc(NCc2cccs2)c2sccc23)cc1,1%,1%,·
CCOC(=O)C1=C(C)N(C)C(=O)NC1c1ccccc1OC (configuration not stated),2%,4%,-3%
Cn1c2ccccc2c2cc(/C=N/NC(=O)c3cc(O)cc(O)c3)ccc21,-9%,1%,16µM*
COc1cc(C(=O)Nc2ccncc2)cc(OC)c1OC,-8%,-14%,-3%
CCCCC(=O)Nc1ccc(C(=O)OCc2cc(=O)n3ccsc3n2)cc1,5%,20%,·
CC(=O)Nc1ccc(Nc2ncnc3c2c(-c2ccccc2)cn3-c2ccc(C)c(Cl)c2)cc1,-4%,4%,·
SMILES,Sm TGR block,AmpC inh detg,AmpC inh no detg
COc1ccc(N=C2NC(=O)/C(=C/c3ccco3)S2)cc1,32µM*,2%,11µM*
O=C(O)c1cccnc1SC1CC(=O)N(c2ccc(OC(F)F)cc2)C1=O (configuration not stated),45µM*,10%,-15%
COc1ccc(/C=C2/C(=O)N(c3nc4ccccc4s3)N=C2CSc2ccc(Cl)cc2)cc1,-14%,-12%,16µM*
Cc1cc(S(=O)(=O)ON2C(=O)c3ccccc3C2=O)ccc1F,0.79µM*,45µM*,-25%
CC(=O)Nc1ccc(S(=O)(=O)NCc2ccncc2)cc1,5%[57.1 µM],1%,0%
Cc1cccc(CSc2ccc(-c3ccco3)nn2)c1,?,-5%,-57%
Cc1cc(-c2ccco2)c(C#N)c2nc3ccccc3n12,28µM*,-13%,-3%
O=C(NN=C1CCCC1)c1cc(Br)ccc1O,1%,?,7.9µM*
Cc1ccc(CCNC(=O)c2cnc3c(C)cccn3c2=O)cc1,0%,9%,·
O=C(O)CCCN1C(=O)/C(=C/C=C/c2ccco2)SC1=S,1.8µM*,-4%,-33%
CCN(Cc1ccccc1)Cc1c(O)ccc2oc(C)c(C(=O)Nc3ccccc3C)c12,-35%,-1%,·
O=C1NC(=S)N(c2ccc(F)cc2)C(=O)/C1=C\c1ccoc1,32µM*,1%,-40%
CCCn1c(CCC(=O)Nc2cccc(C)c2C)nc2cccnc21,-7%,0%,·
CC(=O)Oc1ccc(/C=C2/CCc3ccccc3C2=O)cc1,-4%,6%,-31%
CCCCOc1ccc(-c2nnn(CC(=O)NCCc3c[nH]c4ccccc34)n2)cc1,0%,0%,0.28µM*
Cc1cccc(Cc2c(C)nc3nc(SCC(=O)NC4CCCCC4)nn3c2C)c1,3%,9%,·
Cc1ccc(S(=O)(=O)c2cc(O)ccc2O)cc1C,4µM*,4%,-32%
COc1ccc(-c2csc3ncnc(Nc4ccc(OC)c(OC)c4)c23)cc1,6%,2%,·
CCc1cc(=S)n2c([nH]c3ccccc32)c1C#N,1.6µM*,-10%,-32%
Cc1ccc(NC(CC(=O)c2ccccc2)c2ccc(F)cc2)cc1 (configuration not stated),0%,-7%,-34%
O=C(O)CC(C(=O)O)N1C(=O)/C(=C/C=C/c2ccco2)SC1=S (configuration not stated),5µM*,-2%,-41%
CCN(Cc1nc(-c2ccc(OC)c(OC)c2)no1)S(=O)(=O)c1ccc(OC)cc1,7%,0%,·
CCCCNC(=O)c1ccccc1C(=O)NCCCC,2%,0%,1.1µM*
CC(C)C(=O)Nc1nnc(NC(=S)Nc2ccccc2)s1,25µM*,?,-33%
COC(=O)c1ccc(NC(=O)CC2C(=O)N(c3ccc(F)cc3)C(=O)N2Cc2ccc(OC)cc2)cc1 (configuration not stated),12%,12%,·
SMILES,Sm TGR block,AmpC inh detg,AmpC inh no detg
CCOC(=O)N1CCN(Cc2ccc3ccccc3c2)CC1,-25%,?,58%
O=[N+]([O-])c1c(Nc2cccc(O)c2)cc(Cl)c2nonc12,0.35µM*,-12%,-32%
O=C1c2ccccc2C(Nc2ccc(F)c(Cl)c2)N1Cc1ccco1 (configuration not stated),13µM*,?,-16%
COc1ccc(CCNC(=O)Cn2cc(S(=O)(=O)Cc3ccccc3F)c3ccccc32)cc1OC,0%,5%,·
Cc1ccc(NC(=O)c2cc(S(=O)(=O)N3CCc4ccccc43)cn2C)c(Cl)c1,-9%,-1%,·
O=C(Cn1c(=O)n(Cc2ccco2)c(=O)c2c3c(sc21)CCCCC3)c1ccccc1,35µM*,?,-38%
